# Data as given in PubChem BioAssay (NCATS).
# Where “and” joins values, the source holds several entries; their conditions need not be identical. Equal values may be shown once. Entries after “also recorded” stand apart in the source; their conditions may differ. Inconclusive results are not listed. Entries that show only a call come without a potency. Calls of active or inactive are those of the source. Unless noted, calls come from the whole dose curve.
# Columns and labels:
# [1] = Cytotoxicity counterscreen for inhibitors of SARS-CoV-2 cell entry (AID 1645845); note: nearly all actives have a fitted effect of over 50% in size
# In short: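 Counterscreen run in the same HEK293-ACE2 line as the pseudotyped-particle entry assay, without particles. Viability after 48 h at 37 C was read as ATP luminescence, scaled between cell-containing and cell-free wells.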
# [2] = Primary qHTS to identify inhibitors of SARS-CoV-2 cell entry (AID 1645846); note: nearly all actives have a fitted effect of over 45% in size
# In short: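 Entry measured by luciferase signal 48 h after adding SARS-CoV-2-S pseudotyped MLV particles to HEK293-ACE2 cells preincubated 1 h with compounds. Normalisation: bald particles and spike particles.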
# [3] = VSVG counterscreen qHTS to identify inhibitors of SARS-CoV-2 cell entry (AID 1645847); note: potency is the fitted concentration of half-maximal effect; nearly all actives have a fitted effect of over 65% in size
# In short: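 Luminescence read after 48 h infection at 37 C with VSV-G-pseudotyped MLV particles, following 1 h compound exposure of Expi293F cells stably expressing human ACE2; scaled between bald particle and VSV-G particle wells.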
# [4] = Primary qHTS for inhibitors of nuclear receptor binding SET domain protein 2 (NSD2) in an isogenic RCH-ACV NSD2 p.E1099K mutant (9B) (AID 1645876; active = well fitted curve in the direction sought with a large enough effect; an effect the other way counts as inactive or inconclusive; note: nearly all actives have a fitted effect of over 70% in size; note: potency is the fitted concentration of half-maximal effect)
# [5] = Primary qHTS for inhibitors of nuclear receptor binding SET domain protein 2 (NSD2) in an RCH-ACV wild type WT cells (2C) (AID 1645877; active = well fitted curve in the direction sought with a large enough effect; an effect the other way counts as inactive or inconclusive; note: nearly all actives have a fitted effect of over 70% in size; note: potency is the fitted concentration of half-maximal effect)
# Papain (Carica papaya) = Papain (Carica papaya) (UniProt P00784); test: Primary qHTS assay for inhibitors of the protease papain (AID 1645873; active = well fitted curve in the direction sought with a large enough effect; an effect the other way counts as inactive or inconclusive;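 note: papain turnover of Z-FR-AMC read as the AMC fluorescence gain over 10 min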)
# [6] = activity change, negative = inhibition: at 57.1 µM (top of the series) unless noted
# Chain of Papain (Carica papaya) (P00784 whole entry, looked up): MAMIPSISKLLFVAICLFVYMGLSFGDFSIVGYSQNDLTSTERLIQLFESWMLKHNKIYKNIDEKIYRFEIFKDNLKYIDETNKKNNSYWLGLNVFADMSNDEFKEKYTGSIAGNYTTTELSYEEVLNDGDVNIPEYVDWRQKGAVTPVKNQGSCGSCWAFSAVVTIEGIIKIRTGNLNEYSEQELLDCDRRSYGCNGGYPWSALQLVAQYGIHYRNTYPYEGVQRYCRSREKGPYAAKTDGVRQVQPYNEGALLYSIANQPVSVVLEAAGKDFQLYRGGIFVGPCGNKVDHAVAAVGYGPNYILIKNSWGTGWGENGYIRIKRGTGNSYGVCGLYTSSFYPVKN
smiles,measurement,setting,value
CCCCC(O)/C=C(C)/C=C/C=C/C(=O)N1CCCC1=O (stereo not given),Potency,[1],inactive
same,"activity change, negative = inhibition",[2]; [6],-3.29%
O=C1O[C@H](CO)[C@@H](O)[C@H](O)[C@H]1O,Potency,[1],inactive
same,"activity change, negative = inhibition",[2]; [6],-15.4%
Cc1oc(=O)oc1COC(=O)[C@@H]1N2C(=O)[C@@H](NC(=O)[C@H](N)c3ccccc3)[C@H]2SC1(C)C,Potency,[1],inactive
same,Potency,[2]; [6],inactive
CC(CN(C)C)C(C)(O)Cc1ccc(Cl)cc1 (stereo not given),Potency,[1],inactive
same,"activity change, negative = inhibition",[2]; [6],0.771%
NC(=O)c1ccccc1O,Potency,[1],inactive
same,"activity change, negative = inhibition",[2]; [6],1.57%
C[C@]12CCC(=O)C=C1CC[C@H]1[C@@H]3CC[C@](O)(C(=O)CO)[C@@]3(C)C[C@H](O)[C@@]12F,Potency,[1],inactive
same,"activity change, negative = inhibition",[2]; [6],-15.9%
CCOC(=O)C1=C(C)NC(C)=C(C(=O)OC)C1c1cccc([N+](=O)[O-])c1 (stereo not given),Potency,[1],inactive
same,Potency,[2]; [6],inactive
CCCC(O)C(CC)CO (stereo not given),Potency,[1],inactive
same,Potency,[2]; [6],inactive
CO[C@@]1(NC(=O)C2SC(=C(C(N)=O)C(=O)O)S2)C(=O)N2C(C(=O)O)=C(CSc3nnnn3C)CS[C@@H]21 (stereo not given in full),Potency,[1],inactive
same,"activity change, negative = inhibition",[2]; [6],4.49%
CN1C[C@H](C(=O)N[C@]2(C)O[C@@]3(O)[C@@H]4CCCN4C(=O)[C@H](Cc4ccccc4)N3C2=O)C=C2c3cccc4[nH]cc(c34)C[C@H]21,Potency,[1],inactive
same,"activity change, negative = inhibition",[2]; [6],-28.9%
CC(C(=O)O)c1ccc2c(c1)CC(=O)c1ccccc1S2 (stereo not given),Potency,[1],inactive
same,Potency,[2]; [6],inactive
CC(CC(C#N)(c1ccccc1)C(C)C)N(C)C (stereo not given),Potency,[1],inactive
same,Potency,[2]; [6],inactive
C[C@]12C=CC(=O)C=C1CC[C@@H]1[C@@H]2[C@@H](O)C[C@@]2(C)[C@H]1CC[C@]2(O)C(=O)CO,Potency,[1],inactive
same,Potency,[2]; [6],inactive
same,"activity change, negative = inhibition",[2]; [6],-3.66%
same,Potency,[3],13.6 µM (active)
Clc1ccc2nsnc2c1NC1=NCCN1,Potency,[1],inactive
same,Potency,[2]; [6],inactive
same,"activity change, negative = inhibition",[2]; [6],-13.9%
CO[C@@H]1[C@@H](OC(N)=O)[C@@H](O)[C@H](Oc2ccc3c(O)c(NC(=O)c4ccc(O)c(CC=C(C)C)c4)c(=O)oc3c2C)OC1(C)C,Potency,[1],inactive
same,Potency,[2]; [6],inactive
same,"activity change, negative = inhibition",[2]; [6],0.81%
CCN1CCCC1CNC(=O)c1cc(S(=O)(=O)CC)c(N)cc1OC (stereo not given),Potency,[1],inactive
same,"activity change, negative = inhibition",[2]; [6],4.53% and -0.585%
Nc1ccn(C[C@@H](CO)OCP(=O)(O)O)c(=O)n1,"activity change, negative = cytotoxicity",[1],2.99% [at 0.702 µM] (inactive) and 4.32% [at 11.3 µM] (inactive)
same,"activity change, negative = inhibition",[2]; [6],-18.8% [at 11.3 µM]
same,outcome,[2]; [6],inactive [at 0.702 µM]
same,"activity change, negative = viability loss",[4],-0.956% [at 9.23 µM] (inactive)
same,"activity change, negative = cell killing",[5],-8.19% [at 9.23 µM] (inactive)
CC(C)(C)C(=O)Oc1ccc(S(=O)(=O)Nc2ccccc2C(=O)NCC(=O)O)cc1,Potency,[1],inactive
same,Potency,[2]; [6],inactive
same,"activity change, negative = inhibition",[2]; [6],-32.8%
O=C(O)c1cc(=O)[nH]c(=O)[nH]1,Potency,[1],inactive
same,Potency,[2]; [6],inactive
same,"activity change, negative = inhibition",[2]; [6],-5.5%
COCCCN1CCC(NC(=O)c2cc(Cl)c(N)c3c2OCC3)CC1,Potency,[1],inactive
same,Potency,[2]; [6],inactive
same,"activity change, negative = inhibition",[2]; [6],-5.91%
Nc1ncnc2c1ncn2[C@@H]1O[C@H](CO)[C@@H](O)[C@H]1O,Potency,[1],inactive
same,Potency,[2]; [6],inactive
same,"activity change, negative = inhibition",[2]; [6],-8.35%
COc1ccc2cccc(CCNC(C)=O)c2c1,Potency,[1],inactive
same,Potency,[2]; [6],inactive
same,"activity change, negative = inhibition",[2]; [6],-31%
O=C(NCC1CCCCN1)c1cc(OCC(F)(F)F)ccc1OCC(F)(F)F (stereo not given),Potency,[1],inactive
same,Potency,[2]; [6],inactive
same,"activity change, negative = inhibition",[2]; [6],-8.95%
CCc1cc(C(N)=S)ccn1,Potency,[1],inactive
same,Potency,[2]; [6],inactive
same,"activity change, negative = inhibition",[2]; [6],-20.7%
NC(=O)c1cnccn1,Potency,[1],inactive
same,Potency,[2]; [6],inactive
same,"activity change, negative = inhibition",[2]; [6],-28%
COc1ccc2[nH]cc(CCNC(C)=O)c2c1,Potency,[1],inactive
same,Potency,[2]; [6],inactive
same,"activity change, negative = inhibition",[2]; [6],-6.18%
CCOP(=S)(OCC)Oc1ccc2c(C)c(Cl)c(=O)oc2c1,Potency,[1],inactive
same,Potency,[4],7.5 µM (active)
same,Potency,[5],6.68 µM (active)
O=C(O)CSCC(=O)NC1CCSC1=O (stereo not given),Potency,[1],inactive
same,Potency,[2]; [6],inactive
same,"activity change, negative = inhibition",[2]; [6],-0.451%
CC(C)Cn1cnc2c(N)nc3ccccc3c21,Potency,[1],inactive
same,Potency,[2]; [6],inactive
same,"activity change, negative = inhibition",[2]; [6],0.431% [at 27.1 µM]
O=c1[nH]cnc2[nH]ncc12,Potency,[1],inactive
same,Potency,[2]; [6],inactive
same,"activity change, negative = inhibition",[2]; [6],-11.8% [at 114 µM]
CC(C)C[C@H](CN)CC(=O)O,Potency,[1],inactive
same,Potency,[2]; [6],inactive
same,Potency,[4],inactive
same,Potency,[5],inactive
CN1C(C(=O)Nc2ccccn2)=C(O)c2ccccc2S1(=O)=O,Potency,[1],inactive
same,Potency,[2]; [6],inactive
same,"activity change, negative = inhibition",[2]; [6],-89.8%
same,Potency,[3],21.5 µM (active)
CNNCc1ccc(C(=O)NC(C)C)cc1,Potency,[1],inactive
same,Potency,[2]; [6],inactive
same,"activity change, negative = inhibition",[2]; [6],3.71%
C[C@]12C=CC(=O)C=C1CC[C@@H]1[C@@H]2C(=O)C[C@@]2(C)[C@H]1CC[C@]2(O)C(=O)CO,Potency,[1],inactive
same,Potency,[2]; [6],inactive
same,"activity change, negative = inhibition",[2]; [6],-11.4%
CCCc1nn(C)c2c(=O)[nH]c(-c3cc(S(=O)(=O)N4CCN(C)CC4)ccc3OCC)nc12,Potency,[1],inactive
same,Potency,[2]; [6],inactive
same,"activity change, negative = inhibition",[2]; [6],-6.94%
CC(=O)CC(c1ccccc1)c1c(O)c2ccccc2oc1=O (stereo not given),Potency,[1],inactive
same,Potency,[2]; [6],inactive
same,"activity change, negative = inhibition",[2]; [6],0.432%
Cc1cnc(NC(=O)C2=C(O)c3ccccc3S(=O)(=O)N2C)s1,Potency,[1],inactive
same,Potency,[2]; [6],inactive
same,"activity change, negative = inhibition",[2]; [6],-28.9%
COC(=O)[C@@H]1[C@H]2C[C@H]3c4[nH]c5ccccc5c4CCN3C[C@@H]2CC[C@@H]1O,Potency,[1],inactive
same,Potency,[2]; [6],inactive
same,"activity change, negative = inhibition",[2]; [6],-32.5%
O=C(O)c1cccnc1,Potency,[1],inactive
same,Potency,[2]; [6],inactive
same,"activity change, negative = inhibition",[2]; [6],-20.2% [at 114 µM]
CNC[C@H](O)c1cccc(O)c1,Potency,[1],inactive
same,Potency,[2]; [6],inactive
same,"activity change, negative = inhibition",[2]; [6],1.11%
CCCCCN(C)CCC(O)(P(=O)(O)O)P(=O)(O)O,outcome,[1],inactive [at 11.3 µM]; also recorded: inactive [at 5.25 µM]
same,"activity change, negative = inhibition","[2]; SARS-CoV-2 pseudovirus cell entry assay, luminescence, at 5.25 µM (top of the series)",-11.4%
same,"activity change, negative = inhibition","[2]; SARS-CoV-2 pseudovirus cell entry assay, luminescence, at 11.3 µM (top of the series)",-30.6%
same,outcome,Papain (Carica papaya),inactive
Cc1ncc([N+](=O)[O-])n1CC(C)O (stereo not given),Potency,[1],inactive
same,"activity change, negative = inhibition","[2]; SARS-CoV-2 pseudovirus cell entry assay, luminescence, at 57.1 µM (top of the series)",-6.83%
same,"activity change, negative = inhibition","[2]; SARS-CoV-2 pseudovirus cell entry assay, luminescence, at 114 µM (top of the series)",-38.4%
C[C@@H](CN1CC(=O)NC(=O)C1)N1CC(=O)NC(=O)C1,Potency,[1],inactive
same,Potency,[2]; [6],inactive
same,"activity change, negative = inhibition",[2]; [6],-20%
CC(C)Cc1ccc(C(C)C(=O)O)cc1 (stereo not given),Potency,[1],inactive
same,Potency,[2]; [6],inactive
same,"activity change, negative = inhibition",[2]; [6],0.301%
O=S(=O)(O)CCS,Potency,[1],inactive
same,Potency,[2]; [6],inactive
same,"activity change, negative = inhibition",[2]; [6],1.92%
COc1ccc(C(=O)CC(=O)c2ccc(C(C)(C)C)cc2)cc1,Potency,[1],inactive
same,Potency,[2]; [6],inactive
same,"activity change, negative = inhibition",[2]; [6],-3.57%
Nc1ccc(S(N)(=O)=O)cc1,Potency,[1],inactive
same,Potency,[2]; [6],inactive
same,"activity change, negative = inhibition",[2]; [6],-17.3%
C#CCN[C@@H]1CCc2ccccc21,Potency,[1],inactive
same,Potency,[2]; [6],inactive
same,"activity change, negative = inhibition",[2]; [6],-2.27%
CCC1(C)CC(=O)NC1=O (stereo not given),Potency,[1],inactive
same,Potency,[2]; [6],inactive
same,"activity change, negative = inhibition",[2]; [6],-9.22% [at 114 µM]
Nc1cc(C(Cl)=C(Cl)Cl)c(S(N)(=O)=O)cc1S(N)(=O)=O,Potency,[1],inactive
same,Potency,[2]; [6],inactive
same,"activity change, negative = inhibition",[2]; [6],-25%
CCC1(CC)C(=O)C=CNC1=O,Potency,[4],inactive
same,Potency,[5],inactive
